We go through 1 molecule from the supplement of paper PMC8728848.

This is one part of a sample in which the strongest signals are shown more often than they occur.

Common to all, as to experiment: glycan array binding signal (z-score within array); higher = stronger binding
Settings in all cases: glycan notation: IUPAC condensed, linker removed

One experiment deals with Fuc(a1-2)Gal. The method in brief: (§1)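 Glycan array binding is given as a within-array Z-score, which can be read as non-binding when negative. The arrays, 3228 of them, came from the Consortium for Functional Glycomics database and were retained only where the protein sequence was available. Z-scores were averaged across arrays of the same protein sequence at different concentrations or buffers and across linkers.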

Experiment [1] concerns the target Fuc(a1-2)Gal(b1-3)GalNAc(a1-3)[Fuc(a1-2)]Gal(b1-4)Glc. The method in brief:
as §1

In experiment [2] the target is Fuc(a1-2)[Gal(a1-3)]Gal(b1-4)GlcNAc(b1-3)[Fuc(a1-2)[Gal(a1-3)]Gal(b1-4)GlcNAc(b1-6)]GalNAc. In short, it runs like this: as §1
Experiment [3] concerns the target Fuc(a1-2)[Gal(a1-3)]Gal(b1-4)[Fuc(a1-3)]GlcNAc(b1-3)GalNAc. In short, it runs like this:
as §1

Experiment [4] concerns the target Fuc(a1-2)[GalNAc(a1-3)]Gal(b1-3)GlcNAc(b1-6)GalNAc. The method in brief: as §1
Experiment [5] deals with Fuc(a1-2)[GalNAc(a1-3)]Gal(b1-4)GlcNAc(b1-3)Gal(b1-4)GlcNAc(b1-3)Gal(b1-4)GlcNAc. The method in brief: as §1
Experiment [6] has as its target Fuc(a1-3)[Gal(b1-4)]GlcNAc(b1-6)GalNAc. In short, it runs like this:
as §1

Experiment [7] addresses Fuc(a1-3)[GalNAc(b1-4)]GlcNAc6S. The method in brief: as §1
Another experiment addresses Gal(a1-4)Gal(b1-4)Glc. The method in brief:
as §1

Another experiment addresses Gal(b1-3)Gal(b1-4)GlcNAc. In short, it runs like this: as §1
The target in experiment [8] is Gal(b1-3)GlcNAc(b1-3)Gal(b1-4)GlcNAc(b1-2)[Gal(b1-3)GlcNAc(b1-3)Gal(b1-4)GlcNAc(b1-6)]Man(a1-6)[Gal(b1-3)GlcNAc(b1-3)Gal(b1-4)GlcNAc(b1-2)Man(a1-3)]Man(b1-4)GlcNAc(b1-4)[Fuc(a1-6)]GlcNAc. The method in brief:
as §1

Experiment [9] concerns the target Gal(b1-3)GlcNAc(b1-3)Gal(b1-4)GlcNAc(b1-3)Gal(b1-4)GlcNAc(b1-2)[Gal(b1-3)GlcNAc(b1-3)Gal(b1-4)GlcNAc(b1-3)Gal(b1-4)GlcNAc(b1-6)]Man(a1-6)[Gal(b1-3)GlcNAc(b1-3)Gal(b1-4)GlcNAc(b1-3)Gal(b1-4)GlcNAc(b1-2)Man(a1-3)]Man(b1-4)GlcNAc(b1-4)[Fuc(a1-6)]GlcNAc. The method in brief:
as §1

Experiment [10] deals with Gal(b1-4)GlcNAc(b1-2)Man(a1-3)[Gal(b1-4)GlcNAc(b1-2)Man(a1-6)]Man(b1-4)GlcNAc(b1-4)GlcNAc. In short, it runs like this: as §1
The target of experiment [11] is Gal(b1-4)GlcNAc(b1-2)[Gal(b1-4)GlcNAc(b1-4)]Man(a1-3)[Gal(b1-4)GlcNAc(b1-2)Man(a1-6)]Man(b1-4)GlcNAc(b1-4)GlcNAc. In short, it runs like this:
as §1

The target in experiment [12] is Gal(b1-4)GlcNAc(b1-3)Gal(b1-4)GlcNAc(b1-2)[Gal(b1-4)GlcNAc(b1-3)Gal(b1-4)GlcNAc(b1-6)]Man(a1-6)[Gal(b1-4)GlcNAc(b1-3)Gal(b1-4)GlcNAc(b1-2)Man(a1-3)]Man(b1-4)GlcNAc(b1-4)[Fuc(a1-6)]GlcNAc. In short, it runs like this:
as §1

In experiment [13] the target is Gal(b1-4)GlcNAc(b1-3)Gal(b1-4)GlcNAc(b1-3)Gal(b1-4)GlcNAc(b1-2)[Gal(b1-4)GlcNAc(b1-3)Gal(b1-4)GlcNAc(b1-3)Gal(b1-4)GlcNAc(b1-6)]Man(a1-6)[Gal(b1-4)GlcNAc(b1-3)Gal(b1-4)GlcNAc(b1-3)Gal(b1-4)GlcNAc(b1-2)Man(a1-3)]Man(b1-4)GlcNAc(b1-4)[Fuc(a1-6)]GlcNAc. In short, it runs like this:
as §1

The target in experiment [14] is Gal(b1-4)GlcNAc(b1-3)Gal(b1-4)GlcNAc(b1-3)Gal(b1-4)GlcNAc(b1-3)Gal(b1-4)GlcNAc(b1-2)Man(a1-3)[Gal(b1-4)GlcNAc(b1-3)Gal(b1-4)GlcNAc(b1-3)Gal(b1-4)GlcNAc(b1-3)Gal(b1-4)GlcNAc(b1-2)Man(a1-6)]Man(b1-4)GlcNAc(b1-4)GlcNAc. In short, it runs like this: as §1
Experiment [15] addresses Gal(b1-4)GlcNAc(b1-3)Gal(b1-4)GlcNAc(b1-3)Gal(b1-4)GlcNAc(b1-3)Gal(b1-4)GlcNAc(b1-2)Man(a1-3)[Gal(b1-4)GlcNAc(b1-3)Gal(b1-4)GlcNAc(b1-3)Gal(b1-4)GlcNAc(b1-3)Gal(b1-4)GlcNAc(b1-2)Man(a1-6)]Man(b1-4)GlcNAc(b1-4)[Fuc(a1-6)]GlcNAc. The method in brief:
as §1

Experiment [16] addresses Gal(b1-4)GlcNAc(b1-3)Gal(b1-4)GlcNAc(b1-3)Gal(b1-4)GlcNAc(b1-3)Gal(b1-4)GlcNAc(b1-2)[Gal(b1-4)GlcNAc(b1-3)Gal(b1-4)GlcNAc(b1-3)Gal(b1-4)GlcNAc(b1-3)Gal(b1-4)GlcNAc(b1-6)]Man(a1-6)[Gal(b1-4)GlcNAc(b1-3)Gal(b1-4)GlcNAc(b1-3)Gal(b1-4)GlcNAc(b1-3)Gal(b1-4)GlcNAc(b1-2)Man(a1-3)]Man(b1-4)GlcNAc(b1-4)[Fuc(a1-6)]GlcNAc. In short, it runs like this: as §1
In experiment [17] the target is Gal(b1-4)GlcNAc(b1-3)Gal(b1-4)GlcNAc(b1-3)Gal(b1-4)GlcNAc(b1-3)Gal(b1-4)GlcNAc(b1-3)Gal(b1-4)GlcNAc(b1-2)Man(a1-3)[Gal(b1-4)GlcNAc(b1-3)Gal(b1-4)GlcNAc(b1-3)Gal(b1-4)GlcNAc(b1-3)Gal(b1-4)GlcNAc(b1-3)Gal(b1-4)GlcNAc(b1-2)Man(a1-6)]Man(b1-4)GlcNAc(b1-4)GlcNAc. In short, it runs like this: as §1
Experiment [18] deals with Gal(b1-4)GlcNAc(b1-3)Gal(b1-4)GlcNAc(b1-3)Gal(b1-4)GlcNAc(b1-3)Gal(b1-4)GlcNAc(b1-3)Gal(b1-4)GlcNAc(b1-2)Man(a1-3)[Gal(b1-4)GlcNAc(b1-3)Gal(b1-4)GlcNAc(b1-3)Gal(b1-4)GlcNAc(b1-3)Gal(b1-4)GlcNAc(b1-3)Gal(b1-4)GlcNAc(b1-2)Man(a1-6)]Man(b1-4)GlcNAc(b1-4)[Fuc(a1-6)]GlcNAc. In short, it runs like this:
as §1

The target of experiment [19] is Gal(b1-4)GlcNAc(b1-3)Gal(b1-4)GlcNAc(b1-3)Gal(b1-4)GlcNAc(b1-3)Gal(b1-4)GlcNAc(b1-3)Gal(b1-4)GlcNAc(b1-2)[Gal(b1-4)GlcNAc(b1-3)Gal(b1-4)GlcNAc(b1-3)Gal(b1-4)GlcNAc(b1-3)Gal(b1-4)GlcNAc(b1-3)Gal(b1-4)GlcNAc(b1-6)]Man(a1-6)[Gal(b1-4)GlcNAc(b1-3)Gal(b1-4)GlcNAc(b1-3)Gal(b1-4)GlcNAc(b1-3)Gal(b1-4)GlcNAc(b1-3)Gal(b1-4)GlcNAc(b1-2)Man(a1-3)]Man(b1-4)GlcNAc(b1-4)[Fuc(a1-6)]GlcNAc. The method in brief: as §1

B1: rCnSL-A (Clitocybe nebularis) (protein)
chain: VNPNLPGPNDVFVGFRGTNNIVGAIYEKDGIKDTPLNNGADAEMGPGSYITDGLFTARIFASGSAGNNPGTTATVCKIYASGVQWRGAPKGYIPVAYFGNGPTAEQRRQTYLRTLGLPGTAIRFGNLNTNPGQGPTAPRQMVVPPGPLRSLLKASCFPAADTRLPQTLHYFEKRVDWNIITAADSQTWGH
As for B1, the “glycan array binding signal (z-score)” value is -0.225 in the experiment with Fuc(a1-2)Gal; -0.137 in experiment [1]; -0.176 in [2]; -0.339 in experiment [3]; -0.306 in [4]; -0.002 in experiment [5]. Also, the “glycan array binding signal (z-score)” value in experiment [6] is -0.093; in experiment [7] it was -0.255; in the experiment with Gal(a1-4)Gal(b1-4)Glc it was -0.211; in the experiment with Gal(b1-3)Gal(b1-4)GlcNAc, -0.132; in [8], 1.95; in experiment [9], 3.37. Further, the “glycan array binding signal (z-score)” value was -0.203 in experiment [10]; 2.67 in experiment [11]; 3.11 in experiment [12]; 5.46 in [13]; 8.55 in [14]; 2.68 in experiment [15]. The “glycan array binding signal (z-score)” value in [16] is 10.3; in [17] it was 2.36; in experiment [18], 5.05; in [19] it was 13.6.
